This is part of a sample that, as a whole, favours compounds with a hit. Of some 79,000 tested, about 15% had one in any assay. No stated cut-off is given here; in the data, active means growth inhibition above about 70%; inactive means the rest.
Legend:
[1] = NCI Yeast Anticancer Drug Screen. Data for the rad50 strain (AID 155);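 further: 0% = growth of vehicle-only cultures of the same strain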; settings: S. cerevisiae rad50 strain growth inhibition; at 50.0 µM; active compounds read high
Procedure, shortened: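 Genetically altered yeast (DNA repair pathway); compound treatment; growth inhibition vs vehicle ctrl.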

[2] = NCI Yeast Anticancer Drug Screen. Data for the mec2-1 strain (AID 157); settings: S. cerevisiae mec2-1 strain, at 50.0 µM, active compounds read high
Procedure, shortened: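 Readout is yeast growth inhibition, normalised to vehicle-treated controls, in the mec2-1 strain exposed to compound.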

[3] = NCI Yeast Anticancer Drug Screen. Data for the sgs1 mgt1 strain (AID 161);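 further: 0% = growth of cultures given vehicle only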; settings: S. cerevisiae sgs1 mgt1 strain, at 50.0 µM, active compounds read high
Procedure, shortened: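 This yeast growth screen uses a strain with defined DNA-repair lesions; compound-treated growth is compared with vehicle-treated growth.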

[4] = NCI Yeast Anticancer Drug Screen. Data for the cln2 rad14 strain (AID 165);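 further: 0% = growth equal to vehicle treated cultures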; settings: S. cerevisiae cln2 rad14 strain, at 50.0 µM, active compounds read high
Procedure, shortened: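 Relative to vehicle controls, growth inhibition of compound-treated cln2 rad14 yeast was recorded.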

[5] = NCI Yeast Anticancer Drug Screen. Data for the bub3 strain (AID 167); settings: S. cerevisiae bub3 mutant strain, at 50.0 µM, active compounds read high
Procedure, shortened: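 Yeast carrying a defined mutation is treated with each compound, and growth is compared with that of vehicle-exposed cells to give inhibition.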

[6] = NCI Yeast Anticancer Drug Screen. Data for the mlh1 rad18 strain (AID 175); settings: S. cerevisiae mlh1 rad18 strain growth inhibition; at 50.0 µM; active compounds read high
Procedure, shortened: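 Test agents were incubated with a yeast strain of defined genotype (DNA damage repair defect). Inhibition of growth was derived by comparison with vehicle-exposed cultures.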

Measured: growth inhibition

CC1(C)OC2COC(CNCC3OCC4OC(C)(C)OC34)C2O1 (stereo unspecified)
inactive: [1] 3% | [2] -14.4% | [3] -6.75% | [4] -22.3% | [5] -14.8% | [6] 4.55%

NCCSCCN
inactive: [1] -7.65% | [2] -2.45% | [3] -4.65% | [4] -0.3% | [5] 13.2% | [6] 8.15%

Cc1c(N=Nc2cccc(Cl)c2Cl)c(-c2ccccc2)nn1C(=S)S
inactive: [1] 53.8% | [2] 42.6% | [3] 55.9% | [4] 35.6% | [5] 24.6% | [6] 28.2%

Cc1cc(Cl)ccc1N=C1NC(=O)C(CC(=O)Nc2ccc(Cl)cc2Cl)S1 (stereo unspecified)
inactive: [1] 14.8% | [2] 13.1% | [3] -2.35% | [4] -46.4% | [5] -4.3% | [6] 19.8%

N#CNC(N)=Nc1ccc(Cl)cc1
inactive: [1] 5.35% | [2] 7.5% | [3] -27.9% | [4] 19.6% | [5] -19.6% | [6] -17.4%

COC(=O)c1ccc(C(=O)OC)c(NC(=O)CC(=O)c2ccc([N+](=O)[O-])cc2)c1
inactive: [1] 46.2% | [2] 18.9% | [3] 51.4% | [4] 9.55% | [5] -0.5% | [6] 34.8%

CSCCC(NCc1c(O)ccc2c(C)cc(=O)oc12)C(=O)O (stereo unspecified)
inactive: [1] 16.5% | [2] 0.85% | [3] 14% | [4] 25.9% | [5] -1.05% | [6] 26.7%

Nc1nc(N)c(N=Nc2cc(Cl)cc(Cl)c2)c(=O)[nH]1
inactive: [1] 24.2% | [2] 9.3% | [3] -12.3% | [4] -1.1% | [5] 3.15% | [6] 8.8%

COc1ccc(Cc2ccccc2C(=O)c2ccc(OC)cc2)cc1
inactive: [1] -14.7% | [2] -13.8% | [3] 0.05% | [4] -4.65% | [5] 4.6% | [6] -14.8%

C=C1C(=O)OC2(CCCCC)CCCCC12 (stereo unspecified)
inactive: [1] 1.95% | [2] 4.1% | [3] -11.2% | [4] -9.9% | [5] 0.5% | [6] -10.5%

O=C(/C=C/c1ccccc1)Nc1cc(Cl)ccc1Cl
inactive: [1] 4.75% | [2] 26.1% | [3] 22.6% | [4] -7.3% | [5] 31.8% | [6] 17.6%

NNC(=O)CC(N)C(N)=O (stereo unspecified)
inactive: [1] -4.1% | [2] 3.5% | [3] -3.25% | [4] 13.3% | [5] 27.4% | [6] 16.5%

COc1ccc(C(=O)N=C(N)n2nc(C)cc2C)cc1
inactive: [1] -37.8% | [2] -1.35% | [3] -1% | [4] -16.1% | [5] 31.9% | [6] -0.75%

Cc1cc2nc3c(=O)[nH]c(=O)nc-3n(CCO)c2cc1C
inactive: [1] -0.5% | [2] 1.5% | [3] 8.6% | [4] -39.4% | [5] 6.15% | [6] -9.95%

CC(C)(C)C1CCC2c3c([nH]c4ccccc34)C3C(=O)N(c4ccccc4[N+](=O)[O-])C(=O)C3C2C1 (stereo unspecified)
inactive: [1] -16.9% | [2] -24.1% | [3] -18.6% | [4] 4.8% | [5] -15.3% | [6] -26.6%

Nc1c(N=Nc2ccc(S(=O)(=O)Nc3cnccn3)cc2)cc(S(=O)(=O)O)c2ccccc12
inactive: [1] 10.6% | [2] -2.45% | [3] 8.3% | [4] 5.9% | [5] 9.8% | [6] 26.6%

CCOC(=O)CC1NC(=O)CNC1=O (stereo unspecified)
inactive: [1] -9.2% | [2] 2.1% | [3] 5.3% | [4] -5% | [5] -1.65% | [6] -13.2%

Cc1ccc(/C=C/C(=N/Nc2ccccc2)C(C)CN(C)C)cc1 (stereo unspecified)
inactive: [1] -3.2% | [2] -10.1% | [3] -3.25% | [4] -15.3% | [5] -1.35% | [6] -5%

O=c1cc(C(Br)(Br)Br)[nH]c2ccccc12
inactive: [1] 19.4% | [2] 3.25% | [3] 9.45% | [4] -5.7% | [5] 4.55% | [6] 18%

CC(=O)N1c2ccccc2C2(C)CCCC(O)C12O (stereo unspecified)
inactive: [1] 8.05% | [2] 6.05% | [3] -3.9% | [4] 1.9% | [5] 6.5% | [6] -23.9%

CO/N=C(\C([O-])=N\[n+]1cnn(CC(=O)OC(C)(C)C)c1)c1csc(NC(c2ccccc2)(c2ccccc2)c2ccccc2)n1
inactive: [1] 39.5% | [2] 0.75% | [3] 11.1% | [4] 8.3% | [5] 15.3% | [6] -10.1%

From PubChem BioAssay (NCI)
